High-throughput results from PubChem.
Rows were chosen to be rich in hits. Some 19% of all compounds tested hit in one or more screens of this group.
TDP1 cell noCPT – qHTS for Inhibitors of human tyrosyl-DNA phosphodiesterase 1 (TDP1): qHTS in cells in absence of CPT. DT40 Tdp1-/- hTDP1 cells, no CPT, ATP luminescence, 48 h. Potency, µM (doses to about 46.2 µM), for inactives: at the top dose activity change, negative = growth inhibition, hits mostly inhibitors. 420,000 compounds, 15% hits; also: nearly all actives have a fitted effect of over 55% in size
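Growth of hTDP1-complemented DT40 Tdp1-knockout cells is measured by ATP luminescence after at least 48 hr compound exposure at 37 °C, with DMSO substituting for the 20 nM CPT used in the parallel screen.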
Gal4-VP16 FLuc – counter-screen for ROR gamma inhibitors: Gal4-VP16 reporter; Drosophila S2 Gal4-VP16 UAS-luciferase, luminescence, 20 h; Potency, µM (highest dose often 53.6 µM), for the others: at the highest dose activity, negative = inhibition, usual class: inhibitors; 310,000 compounds, 3.5% hits; AID 2546;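 also: Gal4-VP16 expression switched on by copper sulfate through the metallothionein promoter; nearly all actives have a fitted effect of over 50% in size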
RORgamma inh – inhibitors of mouse ROR gamma transcriptional activity; P51450; Drosophila S2 Gal4-RORgamma UAS-luciferase reporter, 20 h; Potency, µM (titrated, usually from 53.6 µM), for the others: at the top dose activity change, negative = inhibition, actives largely listed as inhibitors; 310,000 compounds, 5.4% hits; also: nearly all actives have a fitted effect of over 60% in size
Target sequence (P51450 whole entry, looked up, the tested form may be a part): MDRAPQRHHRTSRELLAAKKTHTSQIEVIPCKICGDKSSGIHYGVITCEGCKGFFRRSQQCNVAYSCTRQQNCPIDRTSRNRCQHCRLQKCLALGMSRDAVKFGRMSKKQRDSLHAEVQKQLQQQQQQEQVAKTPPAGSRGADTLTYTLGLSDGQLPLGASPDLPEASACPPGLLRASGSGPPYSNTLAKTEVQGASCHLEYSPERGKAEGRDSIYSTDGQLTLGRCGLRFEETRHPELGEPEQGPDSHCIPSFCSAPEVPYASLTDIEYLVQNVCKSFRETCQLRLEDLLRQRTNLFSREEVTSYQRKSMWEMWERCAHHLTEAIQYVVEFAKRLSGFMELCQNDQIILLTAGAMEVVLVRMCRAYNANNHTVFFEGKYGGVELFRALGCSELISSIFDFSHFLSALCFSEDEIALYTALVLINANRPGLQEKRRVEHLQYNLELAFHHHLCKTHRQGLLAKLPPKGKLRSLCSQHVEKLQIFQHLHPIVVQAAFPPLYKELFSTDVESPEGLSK
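ROR gamma transcriptional activity was tracked as Gal4-UAS luciferase output in stably transfected Drosophila Schneider cells, with compound added 1 hr before 700 uM copper sulfate induction and a 20 hr ambient-temperature incubation.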
TDP1 cell CPT – DT40-hTDP1 cell growth loss with CPT. chicken DT40 Tdp1-/-;hTDP1 cells + 20 nM CPT, ATP luminescence, 48 h. Potency, µM (series often up to 46.2 µM), for the others: top-dose activity change, negative = growth inhibition, actives largely listed as inhibitors. 420,000 compounds, 12% hits; also: nearly all actives have a fitted effect of over 55% in size
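Chicken DT40 Tdp1-/- cells complemented with human TDP1, 400 cells/well, exposed to compounds plus 20 nM camptothecin for at least 48 h at 37 C; viability read as ATP content by CellTiter-Glo luminescence.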
TDP1 inh – blocks human tyrosyl-DNA phosphodiesterase 1; Potency, µM (doses to about 130 µM), inactives show top-dose activity change, negative = inhibition, most hits filed as inhibitors; Q9NUW8; 350,000 compounds, 0.28% hits; recombinant TDP1, AlphaScreen DNA substrate cleavage; also: nearly all actives have a fitted effect of over 40% in size
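AlphaScreen read-out: signal falls as enzyme removes the 3' tyrosine-FITC from a 5'-biotinylated DNA oligo (15 nM, 5 min, RT). Enzyme was E. coli-made recombinant Tdp1 at 1 nM, exposed to compound for 15 min beforehand; beads 10 ug/ml, 10 min.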
Starred values were filed as active, the others as inactive; [ ] = remark or other dose. Calls follow the shape of the dose curve; as a rule, active = well fitted curve in the direction sought with a large enough effect; inconclusive = small, poorly fitted or top-dose-only effect, or another doubt; inactive = no such curve, though single readings can be large; an effect the other way counts as inactive or inconclusive. % is scaled to controls: 0 for no effect and ±100 for the full control effect; potency is read from the fitted curve at half-maximal effect.

CCc1ccc(C(=O)c2cn(CC(=O)Nc3ccc(Cl)cc3)c3cc4c(cc3c2=O)OCO4)cc1 was read as TDP1 cell noCPT 16µM*, TDP1 cell CPT 15µM* and TDP1 inh 1%.
`COc1cccc2[nH]c(C(=O)NCc3ccc4c(c3)CCN4C(=O)c3ccc(F)cc3)cc12` gave TDP1 cell noCPT inconclusive, TDP1 cell CPT inconclusive and TDP1 inh 7%.
CCC1Oc2ccccc2N(CC(=O)NCCc2ccc(OC)c(OC)c2)C1=O (centres undefined) was read as TDP1 cell noCPT inconclusive, Gal4-VP16 FLuc -6%, RORgamma inh -8%, TDP1 cell CPT inconclusive and TDP1 inh 0%.
For O=C(NCCCN1CCOCC1)c1cccs1 the results were TDP1 cell noCPT -9%, Gal4-VP16 FLuc inconclusive, RORgamma inh -28%, TDP1 cell CPT 0% and TDP1 inh 8%.
`COc1ccc(NC(=O)C2CCCN(C(=O)NC3CCCCC3)C2)cc1OC` (centres undefined) gave TDP1 cell noCPT -4%, Gal4-VP16 FLuc -3%, RORgamma inh -1%, TDP1 cell CPT -3% and TDP1 inh 4%.
For Cc1ccc(-n2c(=O)c3ccc(C(=O)NCc4ccccc4Cl)cc3n(CC(=O)Nc3ccc(C)cc3C)c2=O)cc1 the results were TDP1 cell noCPT inconclusive, TDP1 cell CPT inconclusive and TDP1 inh 0%.
`COc1c(C)cc(C(O)c2ncc(-c3cccc4ccccc34)[nH]2)cc1C` (centres undefined) gave TDP1 cell noCPT 18µM* and TDP1 cell CPT 21µM*.
CCc1ccc(OC(=O)CSc2nnc(-c3ccc(OC)c(OC)c3)o2)cc1 was read as TDP1 cell noCPT -1%, TDP1 cell CPT -3% and TDP1 inh 6%.
Fc1ccc(NCc2nnc(SCc3ccccc3)o2)cc1 was read as TDP1 cell noCPT -3%, Gal4-VP16 FLuc 5%, RORgamma inh 15%, TDP1 cell CPT inconclusive and TDP1 inh 1%.
Cc1cc(O)c(/C=N/OCc2ccc(Cl)cc2Cl)c(=O)o1 was read as TDP1 cell noCPT inconclusive, Gal4-VP16 FLuc inconclusive, RORgamma inh 13µM*, TDP1 cell CPT 15µM* and TDP1 inh 3%.
`COc1ccc(-n2nc(C(=O)N3CCCCC3)c3ccccc3c2=O)cc1` gave TDP1 cell noCPT 2%, Gal4-VP16 FLuc -10%, RORgamma inh -3%, TDP1 cell CPT -8% and TDP1 inh 0%.
`COC(=O)/C=C1\OCc2cc(C)ccc21` gave TDP1 cell noCPT 14% and TDP1 cell CPT 5%.
For O=C1CCCN2N=C(SCC(=O)Nc3ccc(Cl)cc3)SC2=N1 the results were TDP1 cell noCPT -25%, Gal4-VP16 FLuc 2%, RORgamma inh inconclusive, TDP1 cell CPT -20% and TDP1 inh 1%.
`COCc1[nH]c(=S)c(C#N)cc1C(=O)OC` gave TDP1 cell noCPT inconclusive, Gal4-VP16 FLuc -21%, RORgamma inh inconclusive and TDP1 cell CPT inconclusive.
Cc1ccc(NC(=O)C[n+]2ccn(C3=C([O-])c4ccccc4C3=O)c2)cc1 was read as TDP1 cell noCPT -11%, Gal4-VP16 FLuc -2%, RORgamma inh 13%, TDP1 cell CPT 14% and TDP1 inh -3%.
Screening CC(NC(=O)c1ccc2nc(CCc3ccccc3)oc2c1)c1ccccc1 (centres undefined) returned TDP1 cell noCPT inconclusive, TDP1 cell CPT 21µM* and TDP1 inh 2%.
`CCCCCn1c(CN2CCN(c3cc(Cl)ccc3C)CC2)nc2c1c(=O)[nH]c(=O)n2C` gave TDP1 cell noCPT 13µM*, Gal4-VP16 FLuc -10%, RORgamma inh -15%, TDP1 cell CPT 14µM* and TDP1 inh 0%.
`C(=Nc1cccnc1)c1ccnc2ccccc12` gave TDP1 cell noCPT 1.8µM* and TDP1 cell CPT 2µM*.
